Source: PubChem BioAssay (The Scripps Research Institute Molecular Screening Center)
Compounds with a hit are over-represented: about 0.71% of the library has one in this group of screens.
IDE cell activ = human IDE activators in live cells, primary screen, fluorescence polarization, HEK cells, FAbeta-B substrate | FAbeta-B cleavage; 0% vehicle, 100% cell-free pure enzyme wells | activation, % at 5.96 µM | actives 0.073% (n = 340,000);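 active = activation above the mean of all tested compounds plus 3 SD, set per screening campaign, cut at about 17% in these data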
Target sequence (P14735 whole entry, looked up): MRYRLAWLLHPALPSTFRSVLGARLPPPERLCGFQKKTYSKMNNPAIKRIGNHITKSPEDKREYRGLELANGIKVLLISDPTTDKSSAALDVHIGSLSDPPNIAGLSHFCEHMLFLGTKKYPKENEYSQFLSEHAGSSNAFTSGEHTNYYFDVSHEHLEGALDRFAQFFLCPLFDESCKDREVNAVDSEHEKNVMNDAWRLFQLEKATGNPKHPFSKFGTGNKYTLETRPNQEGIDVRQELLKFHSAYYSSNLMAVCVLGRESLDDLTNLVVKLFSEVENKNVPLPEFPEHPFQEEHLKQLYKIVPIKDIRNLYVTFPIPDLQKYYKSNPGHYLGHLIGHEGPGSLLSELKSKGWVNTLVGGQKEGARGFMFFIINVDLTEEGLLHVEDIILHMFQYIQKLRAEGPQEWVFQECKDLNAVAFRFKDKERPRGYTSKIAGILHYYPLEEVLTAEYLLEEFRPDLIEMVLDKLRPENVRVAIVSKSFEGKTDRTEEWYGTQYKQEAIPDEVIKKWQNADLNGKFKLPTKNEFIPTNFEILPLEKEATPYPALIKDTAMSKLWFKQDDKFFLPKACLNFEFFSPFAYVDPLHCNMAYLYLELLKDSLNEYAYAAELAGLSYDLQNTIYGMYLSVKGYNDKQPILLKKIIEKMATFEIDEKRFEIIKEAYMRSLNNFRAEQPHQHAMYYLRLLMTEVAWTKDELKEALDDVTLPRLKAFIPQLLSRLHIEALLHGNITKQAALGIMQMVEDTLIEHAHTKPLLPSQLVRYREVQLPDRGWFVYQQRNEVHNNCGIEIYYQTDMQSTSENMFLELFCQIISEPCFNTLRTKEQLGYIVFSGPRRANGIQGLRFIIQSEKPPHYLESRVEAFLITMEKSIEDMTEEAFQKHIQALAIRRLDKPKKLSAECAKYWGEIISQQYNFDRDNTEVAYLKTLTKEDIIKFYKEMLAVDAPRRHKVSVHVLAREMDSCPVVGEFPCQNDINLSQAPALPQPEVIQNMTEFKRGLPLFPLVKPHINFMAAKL
IDE inh = human IDE inhibitors in live cells, primary screen, fluorescence polarization, HEK cells, FAbetaB substrate | FAbetaB cleavage | inhibition, % at 5.59 µM | actives 0.41% (n = 320,000);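 active = percent inhibition above the average of all tested compounds plus 3 SD, set per screening campaign, cut at about 16% in these data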;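 note: IDE supplied by intact live HEK cells; FP after avidin binding of uncleaved biotin substrate so inhibition keeps polarization high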
RTF Ca sens act = cardiac RTF calcium sensitivity activators, primary screen, biochemical, IANBD-TnC fluorescence, EC20 calcium. AID 493008, 2010. IANBD-labeled TnC RTF fluorescence at EC20 calcium; 0% EC20 calcium, 100% full calcium. actives 0.24% (n = 340,000). activation, % at 7.2 µM. Troponin I, cardiac muscle (Homo sapiens) + Troponin T, cardiac muscle (Homo sapiens) + …;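 active = activation above the mean over all tested compounds plus 3 SD, cut at about 30% in these data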;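 note: rise in fluorescence read as greater calcium sensitivity of cardiac thin filaments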
Cardiac RTF inh = cardiac RTF calcium sensitivity inhibitors, primary screen, biochemical, IANBD-TnC fluorescence, EC70 calcium; Troponin I, cardiac muscle (Homo sapiens) + Troponin T, cardiac muscle (Homo sapiens) + …; IANBD-labeled cardiac RTF, Ca2+ fluorescence; inhibition, % at 7.15 µM; actives 0.12% (n = 340,000);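 active = inhibition above the mean inhibition of all tested compounds plus 3 SD, cut at about 17% in these data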;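 note: assay run at fixed EC70 calcium of 1.6 mM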
IDE inh confirm = human IDE inhibitors in live cells, confirmation, fluorescence polarization, HEK cells, FAbetaB substrate. FAbetaB cleavage. actives 51% (n = 1,200). inhibition, % at 5.59 µM. AID 435028, 2010. shares compounds with IDE inh;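 active = mean inhibition across triplicate wells above the cutoff set by the earlier primary insulin-degrading enzyme screen, cut at about 16% in these data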
HEK293 tox = cytotoxicity in HEK cells, cytotoxicity control for IDE inhibitor project, cell-based, luminescence; shares compounds with IDE inh; HEK293 cytotoxicity, ATP luminescence; inhibition, % at 5.59 µM; actives 28% (n = 1,200); in the data active = inhibition above about 22%
Hits are given with their value; - = inactive; . = no result shown.

SMILES	IDE cell activ	IDE inh	RTF Ca sens act	Cardiac RTF inh	others
CCOc1ccc(N2C(=O)/C(=C/c3ccc(C)o3)C(=O)NC2=S)cc1	-	-	-	-
CN(C)Cc1c[nH]c2cc([N+](=O)[O-])ccc12	-	.	-	-
CC1CCC(C(C)C)C(OC(=O)Cn2c(COc3ccccc3)[n+](C)c3ccccc32)C1 (centres undefined)	21.0	-	-	-
CN1CCN(c2ccc([N+](=O)[O-])c3no[n+]([O-])c23)CC1	-	-	281.9	-
CC(C)(C)N1CC(C(=O)c2ccccc2)C1c1ccccc1 (centres undefined)	-	.	-	-
O=C1NC(=O)C(=Cc2cn(CCOc3ccc4c(c3)OCO4)c3ccccc23)C(=O)N1	-	-	159.0	-
CC(C)C[C@H]1C(=O)N2CCC[C@H]2[C@]2(O)O[C@](NC(=O)[C@@H]3C=C4c5cccc6[nH]cc(c56)C[C@H]4N(C)C3)(C(C)C)C(=O)N12	-	-	66.8	-
CN1C(=O)/C(=C\c2ccc(N3CCCCC3)o2)C(=O)NC1=S	-	-	55.1	-
NS(=O)(=O)OC(CCc1ccccc1)C(Cl)(Cl)Cl (centres undefined)	-	-	-	-
C#C[C@]1(O)CC[C@H]2[C@@H]3CCC4=Cc5nc6nc7ccccc7n6cc5C[C@]4(C)[C@H]3CC[C@@]21C	-	-	38.5	-
COC(=O)C1=C(c2cccc(C#N)c2)C[C@@H]2CC[C@H]1N2C(=O)NC1CCCCC1	-	-	-	-
Cc1ccc(C)c(Cn2c(C(=O)O)c(C=O)c3ccccc32)c1	-	-	85.9	-
CCC(C)/C=C(C)/C=C/C1=CC2=C(Cl)C(=O)C(C)(OC(C)=O)C(=O)C2=CO1 (centres undefined)	-	-	-	-
O=C1CN=C(c2ccccc2)c2cc(Cl)ccc2N1	-	-	-	-
O=C1NC(=S)N(c2ccc(F)cc2)C(=O)/C1=C\c1ccoc1	-	.	-	26.9
Cc1ccc(N2C(=O)NC(=O)/C(=C\c3ccoc3)C2=O)cc1	-	19.8	-	-
CC[C@H](C)/C=C(C)/C=C/C1=CC2=C(Cl)C(=O)[C@@](C)(OC(C)=O)C(=O)C2=CO1	-	-	-	41.8
CN1/C(=C\C=C2C(=O)NC(=O)NC2=O)C(C)(C)c2ccccc21	-	57.2	108.7	-	IDE inh confirm=69.7;HEK293 tox=-
CN1C(=O)C(=Cc2ccc(N3CCOCC3)o2)C(=O)N(C)C1=S	-	-	-	-
CCN(CC)c1ccc(N=Cc2c(O)n(Cc3ccco3)c(=O)[nH]c2=O)cc1	-	-	78.6	-
Cc1nc2ccccc2c(=O)n1-c1cccc(C(F)(F)F)c1	-	-	-	-
O=C1NC(=O)N(c2ccc3c(c2)OCO3)C(=O)/C1=C/c1cccs1	-	-	-	-
O=Cc1c(C(=O)O)n(Cc2ccccc2F)c2ccccc12	-	-	-	-
CC1(C)CCCN1CCC(C(N)=O)(c1ccccc1)c1ccccc1	-	.	-	-
CN1C(=O)/C(=C/c2ccc(N3CCCCCC3)o2)C(=O)NC1=S	-	-	86.5	-
SMILES	IDE cell activ	IDE inh	RTF Ca sens act	Cardiac RTF inh	others
Cc1cc(OCC(=O)N[C@H](C(=O)O)c2ccccc2)c2c3c(c(=O)oc2c1)CCC3	-	-	-	-
Cc1ccc2c(c1)=NC(=O)/C(=C/c1c(O)[nH]c(=O)[nH]c1=O)C=2	-	-	-	-
Clc1ccc(C(c2ccc(Cl)cc2)n2cc[n+](CC(OCc3ccc(Cl)cc3Cl)c3ccc(Cl)cc3Cl)c2)cc1 (centres undefined)	18.6	-	-	-
CCN(CC)c1ccc(/C=N/c2sc3c(c2C#N)C2CCN3CC2)c(O)c1	-	19.7	146.4	-	IDE inh confirm=122.6;HEK293 tox=54.7
C/C(=N\N1CCCCC1c1cccnc1)c1c(O)n(C2CCCCC2)c(=S)[nH]c1=O (centres undefined)	-	28.9	-	-	IDE inh confirm=-;HEK293 tox=-
Cc1nc2ccccc2c(=O)n1-c1ccc(C(=O)O)cc1	17.6	-	-	-
OC(CNC1CCCCC1)C(F)(F)F (centres undefined)	19.9	-	-	-
Cc1ccc(N2C(=O)NC(=O)/C(=C\C=C\c3ccco3)C2=O)cc1	-	-	-	-
CN1/C(=C\C=Nc2ccccc2)C(C)(C)c2ccccc21	-	-	-	-
C=CCN1C(=O)/C(=C\c2ccc(N3CCOCC3)o2)C(=O)NC1=S	-	-	48.8	-
CC1=CC2OC3CC4OC(=O)C=CC=CC(C(C)O)OCC(O)C5(C)OC5C(=O)OCC2(CC1O)C4(C)C31CO1 (centres undefined)	-	.	-	-
Brc1ccc(-[n+]2c(-c3ccccc3)cc(-c3ccccc3)cc2-c2ccccc2)cc1	-	-	-	-
CCN1C(=O)C(=Cc2ccc(N3CCOCC3)o2)C(=O)N(CC)C1=S	-	-	33.1	-
CN1CCN(c2ccc(/C=C3\C(=O)NC(=S)N(c4cccc(Br)c4)C3=O)o2)CC1	-	-	96.6	-
COC(=O)C1=C(c2ccc(-c3ccccc3)c(F)c2)C[C@@H]2CC[C@H]1N2C(=O)N1CCOCC1	-	-	-	-
CCOc1ccc(N2C(=O)NC(=O)/C(=C\c3ccc(N4CCCCC4)o3)C2=O)cc1	-	-	112.5	-
O=C1NC(=O)N(Cc2ccc(F)cc2)C(=O)/C1=C\c1ccoc1	-	17.3	-	-
C#CC1(O)CCC2C3CCC4=C/C(=N/OCC(=O)NCC(=O)NC(C(=O)O)C(C)C)CC[C@]4(C)C3CC[C@@]21C (some centres undefined)	-	.	-	-
Cc1ccc2c(c1)=C/C(=C\c1c(O)[nH]c(=S)[nH]c1=O)C(=O)N=2	.	16.4	.	.
COC(=O)C1=C(c2ccc(OC)c(OC)c2)C[C@@H]2CC[C@H]1N2C(=O)N1CCCCC1	-	-	-	-
O=C1NC(=O)N(c2ccc3c(c2)OCO3)C(=O)/C1=C/c1ccc(N2CCCC2)o1	-	19.1	58.0	-	IDE inh confirm=29.3;HEK293 tox=-
Cc1ccc2c(C)cccc2c1	-	.	-	-
O=C1NC(=O)N(Cc2ccccc2)C(=O)/C1=C\C=C\c1ccco1	-	17.2	-	-	IDE inh confirm=-;HEK293 tox=57.6
COC(=O)C1=C(c2ccc3ccccc3c2)C[C@@H]2CC[C@H]1N2C(=O)NCC1CC1	-	-	-	-
NC(=O)c1ccc(N=Cc2c(O)n(Cc3ccco3)c(=O)[nH]c2=O)cc1	-	-	-	-
O=[N+]([O-])c1cc(Cl)c(Cl)cc1Cl	-	-	-	-
